JMJD2A Tudor inh – qHTS Assay for Inhibitors of JMJD2A-Tudor Domain; Lysine-specific demethylase 4A (Homo sapiens), O75164; AlphaScreen JMJD2A-Tudor / H3K4me3 peptide binding; Potency, µM (doses to about 114 µM), without a hit: at the top dose activity change, negative = inhibition, most hits filed as inhibitors; 4.4% of 390,000 active; note: % is set by controls: 0 for no effect and ±100 for the full control effect; nearly all actives have a fitted effect of over 50% in size
Sfp PPTase inh – qHTS Assay for Inhibitors of Bacillus subtilis Sfp phosphopantetheinyl transferase (PPTase); 4'-phosphopantetheinyl transferase ffp (Bacillus subtilis), Q9F4F7; Biochemical Sfp PPTase activity, qHTS; Potency, µM, without a hit: largest response in the series, negative = inhibition, actives largely listed as inhibitors; 3.5% of 310,000 active;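 note: the enzyme is Sfp with the accession as filed and its product quenches rhodamine fluorescence; 0% = enzyme reaction without inhibitor and -100% = no enzyme wells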
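Buffer: 50 mM Hepes-Na pH 7.6, 10 mM MgCl2, 0.01% Nonidet P-40, 0.01% BSA. Enzyme 15 nM, pre-exposed to compound 15 min; substrates then added and fluorescence change tracked over 30 min.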
HP1b chromo inh – HTS for Inhibitors of HP1-beta Chromodomain Interactions with Methylated Histone Tails. Potency, µM (doses to about 114 µM), for inactives: top-dose activity change, negative = inhibition, most hits filed as inhibitors. Chromobox protein homolog 1 (Homo sapiens), P83916. AlphaScreen HP1-beta / biotin-H3K9me3 peptide binding. 0.56% of 390,000 active; note: nearly all actives have a fitted effect of over 70% in size
Target sequence (P83916 whole entry, looked up): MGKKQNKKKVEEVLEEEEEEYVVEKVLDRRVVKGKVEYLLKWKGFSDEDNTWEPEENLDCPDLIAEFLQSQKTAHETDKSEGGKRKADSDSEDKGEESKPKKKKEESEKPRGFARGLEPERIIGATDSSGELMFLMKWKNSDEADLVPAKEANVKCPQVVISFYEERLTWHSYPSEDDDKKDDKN
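HP1-beta protein (50 nM final) preincubated 30 min at room temperature with biotinylated H3(1-18)K9me3 peptide (50 nM) in PBS pH 7.4, 0.01% Tween-20, then compound added for 30 min. AlphaScreen streptavidin donor/nickel chelate acceptor beads (10 ug/mL final), 30 min dark, luminescence read.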
PLK1 PBD inh – qHTS for Inhibitors of PLK1-PDB (polo-like kinase 1 - polo-box domain): Primary Screen; 2.8% of 360,000 active; Plk1 PBD binding of FITC phosphopeptide, fluorescence polarization; Serine/threonine-protein kinase PLK1 (Homo sapiens), P53350; Potency, µM, without a hit: max response, negative = inhibition, hits mostly inhibitors; AID 720504, 2013; note: series mostly up to about 57 µM; % is set by controls: 0 for no effect and ±100 for the full control effect; nearly all actives have a fitted effect of over 65% in size
BAZ2B inh – qHTS Assay for Inhibitors of BAZ2B; 4.4% of 360,000 active; Potency, µM (top dose mostly 114 µM), inactives show at the highest dose activity change, negative = inhibition, hits mostly inhibitors; AlphaScreen BAZ2B-H3K14Ac peptide displacement; Bromodomain adjacent to zinc finger domain protein 2B (Homo sapiens), Q9UIF8; note: % is set by controls: 0 for no effect and ±100 for the full control effect; nearly all actives have a fitted effect of over 60% in size
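BAZ2B 50 nM plus b-H3(5-23)K14Ac 50 nM, PBS pH 7.4/0.01% Tween-20, 30 min RT; compound added (max 110 uM), 30 min RT; streptavidin donor/Ni-chelate acceptor beads 10 ug/mL final, 20 min dark; AlphaScreen read.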
G9a inh – qHTS Assay for Inhibitors of Histone Lysine Methyltransferase G9a; G9a H3K9 monomethylation, AlphaScreen, 2 h; Potency, µM (series often up to 102 µM), for inactives: at the top dose activity, negative = inhibition, actives largely listed as inhibitors; 8.8% of 350,000 active; AID 504332, 2011; note: % is set by controls: 0 for no effect and ±100 for the full control effect; nearly all actives have a fitted effect of over 75% in size
Target sequence (Q96KQ7 913-1193 limits assumed): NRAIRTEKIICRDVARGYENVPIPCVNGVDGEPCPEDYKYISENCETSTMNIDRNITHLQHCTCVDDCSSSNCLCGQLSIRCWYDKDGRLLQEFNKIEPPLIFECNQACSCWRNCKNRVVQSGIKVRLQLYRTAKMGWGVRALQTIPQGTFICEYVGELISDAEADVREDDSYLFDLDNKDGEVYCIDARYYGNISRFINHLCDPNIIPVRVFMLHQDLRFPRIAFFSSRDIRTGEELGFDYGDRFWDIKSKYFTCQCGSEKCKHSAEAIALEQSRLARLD
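Quantitative HTS format: methyltransferase activity on a biotin-tagged H3K9 peptide is measured by AlphaScreen, using a rabbit anti-monomethyl-H3K9 antibody with streptavidin donor and anti-IgG acceptor beads. Final levels are 20 nM enzyme, 500 nM peptide, 20 uM SAM; 2 h RT.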
Numbers without * were called inactive; ? = inconclusive; / = not tested or not shown; [ ] = remark or other dose. Shown are actives, neighbours in structure and some others; about 12% of the full set was active somewhere. Calls come from the whole dose curve; as a rule, active = well fitted curve in the direction sought with a large enough effect; inconclusive = small, poorly fitted or top-dose-only effect, or another doubt; inactive = no such curve, though single readings can be large; an effect the other way counts as inactive or inconclusive. Potency is the fitted concentration of half-maximal effect.

SMILES | JMJD2A Tudor inh | Sfp PPTase inh | HP1b chromo inh | PLK1 PBD inh | BAZ2B inh | G9a inh
CCOc1ccccc1CN1CCC(O)CC1 | 5.6µM* | -12% | ? | -6% | ? | -24%[12.7 µM]
COc1ccc(-c2cc3cc(OC)c(OC)cc3c(C)n2)cc1C | -12%[11.4 µM] | -4% | 66% | -17% | -16% | -10%[12.7 µM]
CC1=C/C(=C\c2ccc3c(c2)OCO3)C(=O)S1 | ? | -25% | -11% | -21% | ? | 25µM*
O=C(O)c1cccc(Nc2nc3ccccc3nc2NS(=O)(=O)c2ccccc2)c1 | 7% | / | 20% | ? | / | /
COc1ccc(CNC(=O)CCCNC(=O)c2ccc(Cl)cc2)cc1OC | -9% | -3% | 39% | -4% | 11% | -11%
O=C1[C@H]2[C@H]3[C@H](O)[C@H](O)C/C(=N/OCc4ccccc4)[C@@H]3CC[C@@H]2C(=O)N1C[C@@H]1CCCO1 | / | -1% | / | / | / | /
CCCc1cc(CN2CCOCC2)c(O)c(CN2CCOCC2)c1O | 11µM* | / | 25µM* | 6.7µM* | / | /
COc1ccc(N(CC(=O)NC(C)C)S(=O)(=O)c2ccc(NC(C)=O)cc2)cc1 | -29% | 7% | -4% | -14% | -13% | 1.4µM*
COc1ccc(S(=O)(=O)N2CCC(C(=O)Nc3ccc(Oc4ccccc4)cc3)CC2)cc1OC | -3% | / | 28% | / | -1% | 3%[59 µM]
CCN(CC)c1nc(C)c2c(c1C#N)CC(C)(C)OC2 | 22% | -1% | 80% | -10% | 24% | 3%[59 µM]
NS(=O)(=O)c1ccc(NCC2COc3ccccc3O2)c([N+](=O)[O-])c1 (stereo not given) | -32% | 12% | -21% | -2% | -35% | 50µM*
CC1CCCN(CCCOc2ccc(Cl)cc2Br)C1 (stereo not given) | 22µM* | -26% | ? | -8% | -34% | 10µM*
CCOc1ccc(C(=O)NCC(=O)Nc2ccc3c(c2)OCO3)cc1OCC | ? | / | -9% | 5% | -15% | 50µM*
CN(c1ccccc1)S(=O)(=O)c1ccc(C(=O)Nc2nnc(C3CC3)o2)cc1 | -24% | 23% | 12% | 6% | ? | 8%
Cc1nc(CSc2nsc(/C=C/N(C)C)c2C#N)cs1 | ? | ? | ? | -9% | 40µM* | 20µM*
O=C(/C=C/c1cccs1)N1CCCC1 | -16% | 13% | -7% | -2% | 4% | 6%
O=C(CNc1ccc2ccccc2c1)N/N=C/c1ccc(C(=O)O)cc1 | -19% | -3% | 21% | -1% | ? | ?
O=C(O)CNC(=O)c1ccc(NC(=O)/C(=C/c2ccccc2)NC(=O)c2ccccc2)cc1 | -1% | 5% | 20% | -10% | -10% | ?
Cc1nn(C)c2c1c(C(F)(F)F)cc(=O)n2CC(=O)N1CCC(C)CC1 | -12% | / | 1% | / | -13% | 4%[59 µM]
O=C(Nc1ccc(F)cc1)C(c1cc2ccccc2o1)N1CCN(c2cccc(C(F)(F)F)n2)CC1 (stereo not given) | / | / | / | -1% | / | /
COc1ccc(OC)c(NC(=O)CCN2CCN(c3ccccc3F)CC2)c1 | -24% | ? | -4% | -3% | ? | ?
O=C(CNCc1cccc(Cl)c1)N1CCc2ccccc2C1 | 20µM* | -25% | -37% | -5% | 56µM* | 14µM*
COc1cc(/C=C(/C#N)C(=O)NCc2ccccc2)cc(OC)c1OC | -3% | -2% | 52% | -4% | -2% | /
Cc1ccccc1-n1sc2cc(F)ccc2c1=O | 4.5µM* | 0.56µM* | 16µM* | 1.2µM* | 4.5µM* | -113%
N#Cc1nc(Nc2cccc(Br)c2)nc(NC2CCCC2)n1 | -16% | / | / | / | / | /
O=C(CSc1nnc(-c2cccnc2)n1-c1ccc(F)cc1)NCc1ccc2c(c1)OCO2 | -12%[11.4 µM] | 8% | -7% | 12µM* | -4% | -12%[59 µM]
